Reference: PubChem BioAssay (NCI)
The panel holds about 83,000 compounds, 20% with a hit somewhere; the sample as a whole holds those more often.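 Plates (96-well) were seeded with cells, treated with compound at one concentration, and incubated for 48 hours before percent growth was determined.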 Unmarked numbers belong to inactive results. Active and inactive are the calls of the source. The calls were made as follows: active = growth percent below 10; inactive = the rest.

Tests used:
Test in all cases: NCI-60 one-dose screen, 48 h (100 = growth as untreated, 0 = no growth, -100 = all killed)
Details in all cases: 10 µM unless noted
NCI-H23 lung = system: NCI-H23 lung
NCI-H226 lung = system: NCI-H226 lung
NCI-H322M lung = system: NCI-H322M lung
HOP-62 NSCLC = system: HOP-62 NSCLC
NCI-H460 lung = system: NCI-H460 lung
HOP-92 NSCLC = system: HOP-92 NSCLC
NCI-H522 lung = system: NCI-H522 lung
A549/ATCC NSCLC = system: A549/ATCC NSCLC
786-0 renal = system: 786-0 renal
COLO 205 colon = system: COLO 205 colon
DU-145 prostate = system: DU-145 prostate
K-562 leukemia = system: K-562 leukemia
MALME-3M melanoma = system: MALME-3M melanoma
MDA-MB-231 breast = system: MDA-MB-231 breast
RXF 393 renal = system: RXF 393 renal
SF-268 CNS = system: SF-268 CNS
SF-295 CNS = system: SF-295 CNS
SF-539 CNS = system: SF-539 CNS
M14 melanoma = system: M14 melanoma
UACC-257 melanoma = system: UACC-257 melanoma

SMILES | growth (NCI-H23 lung) [%] | growth (NCI-H226 lung) | growth (NCI-H322M lung) | growth (HOP-62 NSCLC) [%] | growth (NCI-H460 lung) | growth (HOP-92 NSCLC) | growth (NCI-H522 lung) [%] | growth (A549/ATCC NSCLC) | growth (786-0 renal) | growth (COLO 205 colon) [%] | growth (DU-145 prostate) [%] | growth (K-562 leukemia) [%] | growth (MALME-3M melanoma) | growth (MDA-MB-231 breast) | growth (RXF 393 renal) | growth (SF-268 CNS) | growth (SF-295 CNS) | growth (SF-539 CNS) | growth (M14 melanoma) | growth (UACC-257 melanoma)
Oc1ccc(CCC2CCNc3ccccc32)cc1 (stereo not drawn) | 65.3 | 62.8% | 91.1% | 75.8 | 83.8% | 49.3% | 68.8 | 52.1% | 82.2% | 93.4 | 93.4 | 69.7 | 98.8% | 86.2% | 81.5% | 83.1% | 75.2% | 75.7% | 89.4% | –
C=COC(=O)C(C)(C)C | 102 | 109% | 104% | 104 | 104% | 71.7% | 93.7 | 105% | 96.2% | 104 | 110 | 103 | 95.5% | 113% | 105% | 103% | 93.1% | 102% | 107% | 107%
CN1CCCN(C(c2ccccc2)c2ccc(Cl)cc2)CC1 (stereo not drawn) | 91.4 | 93.9% | 100% | 94.2 | 93% | 60.4% | 103 | 107% | 73.3% | 103 | 107 | 90 | 98.8% | 95.8% | 86.8% | 82.3% | 92.2% | 96.9% | 91.1% | –
O=C(c1ccccc1O)N1CCCC1 | 99.3 | 94.5% | 101% | 89.7 | 105% | 94.5% | 76.1 | 74.9% | 95.9% | 103 | 115 | 89.1 | 104% | 105% | 106% | 106% | 96.6% | – | 96.4% | 80.2%
CC(=O)NC(CCc1ccc(Cl)c(Cl)c1)c1cccc(O)c(=O)c1 (stereo not drawn) | 21.8 | -13.8% (active) | 5% (active) | 10.3 | 3.68% (active) | 4.89% (active) | 15.7 | 8.58% (active) | 10.2% | 16.7 | 16.6 | 11.2 | -17.9% (active) | 28.3% | 18.6% | 8.61% (active) | -22.2% (active) | 2.57% (active) | -44.2% (active) | -11% (active)
CC(CO)(CO)C(=O)O | 110 | 96.8% | 99.3% | 95.7 | 105% | 86.3% | 101 | 102% | 105% | 109 | 105 | 101 | 90.4% | 108% | 99.5% | 104% | – | 97.9% | 103% | 98.4%
CSc1cnc2ccccc2n1 | 103 | 103% | 94.4% | 84.7 | 102% | 99.6% | 80 | 82.8% | 107% | 116 | 115 | 106 | 88.7% | 95.7% | 111% | 105% | 97.9% | – | – | 91.3%
NC(=S)N/N=C/c1ccc(OC(=O)COc2ccccc2)cn1 | 28.2 | 92% | 54% | 57.9 | 83.5% | 63.8% | 58 | 107% | 22% | 85.9 | 26.1 | 53.4 | 52.2% | 60% | 72.2% | 30.7% | 111% | – | 15% | 90.6%
OCC(O)COc1ccc(Cl)cc1Cl (stereo not drawn) | 105 | 106% | 95.1% | 88.4 | 111% | 130% | 79.5 | 72.6% | 93.4% | 94 | 110 | 88.6 | 94.8% | 97.8% | 115% | 105% | 97.5% | – | 95.9% | 79.6%
C=C(C)[C@@H]1CC[C@]2(CO)CC[C@]3(C)[C@H](CC[C@@H]4[C@@]5(C)CC[C@H](O)C(C)(C)[C@@H]5CC[C@]43C)[C@@H]12 | 25.9 | 37.5% | 68.9% | 43.2 | 31.4% | 36.4% | 40.2 | -3.89% (active) | -7.62% (active) | 52.5 | 28.2 | 24.3 | 63% | 4.46% (active) | -50.7% (active) | 54.6% | 71.4% | -33% (active) | 49.3% | 6.89% (active)
NC(=S)N/N=C/c1ccc(OC(=O)COc2ccc(Cl)cc2)cn1 | 33.5 | 93.5% | 42.5% | 53 | 69.7% | 66.9% | 43.3 | 107% | 32.5% | 84.7 | 29.3 | 44.1 | 45.5% | 66.6% | 67% | 27.8% | 99.2% | – | 17.9% | 78.1%
O=C(NC(=S)N1CC=CCC1)c1ccccc1 | 107 | 104% | 116% | 109 | 113% | 104% | 77.3 | 103% | 111% | 118 | 129 | 111 | 100% | 104% | 128% | 108% | 111% | – | 95.8% | 105%
Cc1c(Cl)cccc1NC(=S)NC(=O)c1ccccc1 | 85.5 | 90.8% | 97.4% | 110 | 103% | 71.8% | 59 | 75% | 120% | 109 | 111 | 79.7 | 89.4% | 90.2% | 85.5% | 109% | 85.1% | 100% | 115% | 88.9%
CC1CCC(C(C)(C)[N+](C)(C)C)CC1 (stereo not drawn) | 100 | 100% | 106% | 96.9 | 107% | 101% | 106 | 95.9% | 96.1% | 106 | 102 | 116 | 96.1% | 103% | 111% | 95.8% | 101% | 96% | 98.1% | 99.6%
CCCCCCCCCc1ccc(OC(C)=O)cc1 | 105 | 99.7% | 96.8% | 113 | 103% | 98.2% | 99.4 | 98.9% | 101% | 113 | 103 | 101 | 103% | 110% | 111% | 101% | 96.6% | 92.8% | 99.5% | 110%
CCCCCCCCCCCCCCCCOc1ccccc1NC(=O)CC(C)=O | 111 | 105% | 109% | 112 | 112% | 96.4% | 87.1 | 91.7% | 59.8% | 131 | 92 | 87.1 | 117% | 87.4% | 107% | 103% | – | 94.5% | 109% | 117%
Cn1c(=O)c2[nH]c(CC(=O)O)nc2n(C)c1=O | 100 | 90.9% | 99.6% | 97.2 | 110% | 113% | 86.4 | 91.4% | 106% | 109 | 108 | 105 | 99.4% | 100% | 104% | 101% | 101% | – | 104% | 96.9%
